Laboratory results as given in PubChem BioAssay.
The source made the active and inactive calls.

What was measured:
Albumin (Bos taurus) = Albumin (Bos taurus) (UniProt P02769); assay: compounds binding labelled BSA control protein – biochemical, small-molecule microarray, Alexa647 label, 635/667 nm fluorescence, artefact control for SMM control protein annotation, profiling panel (AID 1118); conditions: BSA-A647 binding, fluorescence 635 nm, higher = more signal;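 also: score merges 667 nm emission intensity and signal-to-noise per printed compound spot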
[1] = probe aXIP binding to arrayed compounds – biochemical, NeuroSMM set, 635/667 nm fluorescence, primary screen (AID 1119); conditions: small-molecule microarray, higher = more signal, called active from +8 up or from −8 down;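 also: probe is the protein aXip251-270 applied at 1 µg/mL to compound-printed slides; binding of probe to printed compounds measured as 667 nm fluorescence plus signal to noise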
[2] = probe aNOTCH3 binding on compound microarray – biochemical, small-molecule microarray, 635/667 nm fluorescence, primary screen (AID 1120); conditions: higher = more signal;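 also: probe is a biotin-tagged antibody raised against NOTCH3 rather than NOTCH3 protein; score merges spot fluorescence near 667 nm with spot signal to noise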
[3] = probe aNOTCH2 binding on compound microarray – biochemical, small-molecule microarray, 635/667 nm fluorescence, primary screen (AID 1121); conditions: higher = more signal;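 also: score merges feature fluorescence read at 667 nm with its signal to noise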
[4] = biological target: Carbonic anhydrase 2 (Homo sapiens) (UniProt P00918); assay: compounds binding carbonic anhydrase 2 – biochemical, small-molecule microarray, Alexa647-labelled CAII, profiling panel (AID 1122); conditions: CAII-A647 binding fluorescence, higher = more signal
[5] = COS7 lysate on small-molecule microarray, probe aHis, 635 nm (AID 1123); conditions: COS7 cell lysate, fluorescence, higher = more signal;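 also: z-score combines 667nm fluorescence intensity with signal-to-noise per printed compound spot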
[6] = probe aLAP1 signal on lysate-treated microarray – cell lysate, small-molecule microarray, COS7 lysate, primary screen (AID 1124); conditions: probe aLAP1, fluorescence, higher = more signal;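 also: lysate comes from COS7 cells expressing LAP1 and is applied at 0.3 µg/mL; score merges spot fluorescence near 667 nm with signal-to-noise over triplicate slides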
Sam68 (KHDRBS1) = assay: compounds binding KHDRBS1 protein – biochemical, small-molecule microarray, 635 nm fluorescence, primary screen (AID 1125); conditions: higher = more signal;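 also: score merges 667 nm channel intensity with signal to noise over triplicate slides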
[7] = test system: Chordin-like protein 2 (CHRDL2); assay: compounds binding chordin-like 2 – biochemical, small-molecule microarray, 635 nm fluorescence, primary screen (AID 1126); conditions: fluorescence 635 nm, higher = more signal;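 also: printed compound slides probed with Chrdl2 protein at 4 µg/mL for 1 h at 4 C; score merges 667 nm emission intensity with signal to noise over three replicate slides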
[8] = biological target: Concanavalin-A (Canavalia ensiformis) (UniProt P02866); assay: compounds binding concanavalin A lectin – biochemical, small-molecule microarray, Alexa647 label, 635 nm, artefact control for SMM control protein annotation, primary screen (AID 1127); conditions: ConA-A647 binding fluorescence, higher = more signal;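 also: z combines 667 nm emission intensity with signal-to-noise across three replicate slides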
[9] = compounds binding Alexa647 anti-His antibody – biochemical, small-molecule microarray, 635 nm fluorescence, artefact control for SMM control protein annotation, primary screen (AID 1128); conditions: higher = more signal;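 also: score merges feature fluorescence with signal-to-noise for each printed compound spot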
[10] = test system: Human papillomavirus type 1a E7 protein (residues 1-88); assay: HPV1a E7 small-molecule binders, primary screen, biochemical, small-molecule microarray, residues 1-88, 635 nm (AID 1129); conditions: small-molecule microarray binding, fluorescence 635 nm; higher = more signal
[11] = biological target: Focal adhesion kinase 1 (Homo sapiens) (UniProt Q05397); assay: PTK2 protein binding on printed compound slides – biochemical, small-molecule microarray, 635/667 nm fluorescence, BSA, DTT, primary screen (AID 1130); conditions: 635 nm fluorescence, higher = more signal;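 also: composite of spot emission at 667 nm and signal to noise over triplicate slides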
[12] = test system: Fibrinogen (Alexa647-labelled); assay: Alexa647-fibrinogen binding to printed small molecules – biochemical, small-molecule microarray, 635/667 nm fluorescence, artefact control for SMM control-protein annotation, profiling panel (AID 1131); conditions: fibrinogen-A647 binding fluorescence, higher = more signal;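 also: z-score merges 667 nm fluorescence with per-spot signal-to-noise over triplicate slides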
[13] = biological target: Follistatin (Homo sapiens) (UniProt P19883); assay: FST protein binding to printed compounds – biochemical, small-molecule microarray, 635/667 nm fluorescence, primary screen (AID 1132); conditions: 635 nm fluorescence, higher = more signal
[14] = biological target: Fibroblast growth factor 2 (Homo sapiens) (UniProt P09038); assay: basic fibroblast growth factor binding to printed compounds – biochemical, small-molecule microarray, 635/667 nm fluorescence, primary screen (AID 1133); conditions: FGF2, fluorescence 635/667, higher = more signal
[15] = JC-1 mitochondrial potential readout, lung cancer cells – cell-based, A549, JC-1 fluorescence, basal, 24 h, 100 nL, profiling panel (AID 1138); conditions: higher = more signal;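 also: A549 lung adenocarcinoma cells under basal conditions with no added stimulus; test concentration not given here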
Lefty1 = Lefty1 protein binding to printed compounds – biochemical, small-molecule microarray, 635/667 nm fluorescence, primary screen (AID 1139); conditions: fluorescence 635/667, higher = more signal
[16] = test system: wheat germ agglutinin (Triticum aestivum), Alexa647-labelled; assay: Alexa647-WGA lectin binding to printed small molecules – biochemical, small-molecule microarray, 635/667 nm fluorescence, artefact control for SMM control-protein annotation, profiling panel (AID 1140); conditions: WGA-A647 binding, 635 nm fluorescence, higher = more signal;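 also: score merges 667 nm feature emission with signal to noise over triplicate slides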
[17] = biological target: Luciferin 4-monooxygenase (Photinus pyralis) (UniProt P08659); assay: inhibition of purified Photinus pyralis luciferase – biochemical, luminescence, purified enzyme, 2006 set, primary screen (AID 1141); conditions: purified firefly luciferase, SteadyGlo luminescence, 30 min; higher = more signal, called active from +8 up or from −8 down;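 also: cell-free assay with purified firefly luciferase at 100 ng per well in PBS; test concentration not given here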
Luciferin 4-monooxygenase (Photinus pyralis), sequence (P08659 whole entry, looked up): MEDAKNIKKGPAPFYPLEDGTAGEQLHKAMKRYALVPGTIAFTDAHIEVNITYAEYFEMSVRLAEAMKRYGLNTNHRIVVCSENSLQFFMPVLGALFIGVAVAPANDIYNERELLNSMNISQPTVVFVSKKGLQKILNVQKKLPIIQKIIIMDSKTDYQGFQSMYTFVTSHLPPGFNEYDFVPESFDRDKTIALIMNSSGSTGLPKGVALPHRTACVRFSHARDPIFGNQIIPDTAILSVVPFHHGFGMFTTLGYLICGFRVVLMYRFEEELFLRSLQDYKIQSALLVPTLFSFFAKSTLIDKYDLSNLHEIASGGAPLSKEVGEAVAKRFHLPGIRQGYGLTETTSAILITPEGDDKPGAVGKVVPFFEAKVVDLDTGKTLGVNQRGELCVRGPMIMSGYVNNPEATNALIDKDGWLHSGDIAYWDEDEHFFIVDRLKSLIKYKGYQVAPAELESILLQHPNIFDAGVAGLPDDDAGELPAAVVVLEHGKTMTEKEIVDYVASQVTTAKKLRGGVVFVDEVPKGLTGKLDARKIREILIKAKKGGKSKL

Fibroblast growth factor 2 (Homo sapiens), sequence (P09038 whole entry, looked up): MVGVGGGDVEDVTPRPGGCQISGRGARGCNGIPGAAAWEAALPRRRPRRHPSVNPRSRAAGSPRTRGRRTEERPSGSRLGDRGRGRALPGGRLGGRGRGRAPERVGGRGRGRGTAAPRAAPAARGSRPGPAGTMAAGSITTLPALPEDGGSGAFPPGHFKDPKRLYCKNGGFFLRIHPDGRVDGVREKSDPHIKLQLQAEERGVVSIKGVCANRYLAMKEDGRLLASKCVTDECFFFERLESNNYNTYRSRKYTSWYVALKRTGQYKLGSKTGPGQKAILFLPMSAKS
Focal adhesion kinase 1 (Homo sapiens), sequence (Q05397 whole entry, looked up): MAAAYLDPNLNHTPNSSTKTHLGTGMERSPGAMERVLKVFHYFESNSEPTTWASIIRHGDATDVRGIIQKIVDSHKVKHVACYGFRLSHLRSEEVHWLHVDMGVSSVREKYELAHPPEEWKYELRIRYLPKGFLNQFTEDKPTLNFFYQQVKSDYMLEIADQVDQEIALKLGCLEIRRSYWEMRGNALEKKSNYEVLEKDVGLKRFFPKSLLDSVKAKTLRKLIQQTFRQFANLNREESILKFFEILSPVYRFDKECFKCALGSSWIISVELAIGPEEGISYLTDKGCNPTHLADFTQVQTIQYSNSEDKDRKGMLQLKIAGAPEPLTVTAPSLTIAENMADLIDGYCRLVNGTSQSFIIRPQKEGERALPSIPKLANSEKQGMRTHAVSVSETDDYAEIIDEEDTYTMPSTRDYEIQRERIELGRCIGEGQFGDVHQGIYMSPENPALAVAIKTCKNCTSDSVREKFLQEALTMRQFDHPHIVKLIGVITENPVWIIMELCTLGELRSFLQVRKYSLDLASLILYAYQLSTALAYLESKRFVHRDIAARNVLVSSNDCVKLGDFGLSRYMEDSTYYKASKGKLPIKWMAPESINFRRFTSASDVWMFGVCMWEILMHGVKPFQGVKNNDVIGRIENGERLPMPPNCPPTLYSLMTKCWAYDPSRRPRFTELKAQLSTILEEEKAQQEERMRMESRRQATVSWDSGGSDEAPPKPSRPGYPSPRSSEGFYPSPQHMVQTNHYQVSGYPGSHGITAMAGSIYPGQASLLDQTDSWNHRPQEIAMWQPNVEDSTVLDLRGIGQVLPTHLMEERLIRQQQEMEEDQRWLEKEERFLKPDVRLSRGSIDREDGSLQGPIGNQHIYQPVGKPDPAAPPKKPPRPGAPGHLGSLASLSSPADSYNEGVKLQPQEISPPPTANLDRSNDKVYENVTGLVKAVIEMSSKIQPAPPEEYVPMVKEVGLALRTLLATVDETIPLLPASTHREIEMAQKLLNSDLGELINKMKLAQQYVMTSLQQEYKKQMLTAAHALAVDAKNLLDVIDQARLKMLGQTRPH
Follistatin (Homo sapiens), sequence (P19883 whole entry, looked up): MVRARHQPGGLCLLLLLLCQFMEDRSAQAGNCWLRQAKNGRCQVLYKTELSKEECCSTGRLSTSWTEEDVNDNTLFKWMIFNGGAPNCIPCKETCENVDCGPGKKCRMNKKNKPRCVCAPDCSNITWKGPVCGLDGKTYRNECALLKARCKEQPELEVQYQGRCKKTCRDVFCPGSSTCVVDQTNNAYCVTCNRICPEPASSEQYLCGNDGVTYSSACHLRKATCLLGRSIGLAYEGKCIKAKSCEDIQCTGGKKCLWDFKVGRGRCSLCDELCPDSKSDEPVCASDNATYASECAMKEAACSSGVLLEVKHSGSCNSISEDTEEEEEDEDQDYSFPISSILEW
Albumin (Bos taurus), sequence (P02769 whole entry, looked up): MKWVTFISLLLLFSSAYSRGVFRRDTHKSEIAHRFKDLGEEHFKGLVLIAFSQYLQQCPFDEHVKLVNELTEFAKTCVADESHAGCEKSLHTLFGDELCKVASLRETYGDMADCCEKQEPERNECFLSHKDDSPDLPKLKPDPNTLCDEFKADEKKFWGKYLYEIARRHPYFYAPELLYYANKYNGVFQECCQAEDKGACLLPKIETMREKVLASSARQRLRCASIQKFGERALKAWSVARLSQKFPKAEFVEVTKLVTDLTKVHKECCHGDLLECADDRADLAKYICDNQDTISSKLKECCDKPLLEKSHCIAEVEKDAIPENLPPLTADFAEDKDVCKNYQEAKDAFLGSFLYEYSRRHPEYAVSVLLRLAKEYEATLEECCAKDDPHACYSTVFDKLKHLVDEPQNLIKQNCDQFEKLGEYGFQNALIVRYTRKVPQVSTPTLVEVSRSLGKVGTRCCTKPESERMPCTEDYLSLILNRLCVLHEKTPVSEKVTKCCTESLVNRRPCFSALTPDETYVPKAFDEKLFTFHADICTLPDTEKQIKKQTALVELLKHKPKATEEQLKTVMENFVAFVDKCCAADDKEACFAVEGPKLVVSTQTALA
Concanavalin-A (Canavalia ensiformis), sequence (P02866 whole entry, looked up): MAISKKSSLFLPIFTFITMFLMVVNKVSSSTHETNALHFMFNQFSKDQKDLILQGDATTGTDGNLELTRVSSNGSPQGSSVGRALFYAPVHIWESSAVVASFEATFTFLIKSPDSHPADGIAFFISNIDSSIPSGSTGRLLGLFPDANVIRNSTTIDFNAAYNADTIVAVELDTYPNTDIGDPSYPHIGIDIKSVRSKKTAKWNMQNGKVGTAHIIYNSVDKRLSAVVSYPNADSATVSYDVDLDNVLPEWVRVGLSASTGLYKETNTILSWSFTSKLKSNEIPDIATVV

Row | SMILES | composite z-score (Albumin (Bos taurus)) | composite Z-score [1] | composite z-score [2] | composite z-score [3] | composite z-score [4] | composite z-score [5] | composite z-score [6] | composite z-score (Sam68 (KHDRBS1)) | composite z-score [7] | composite z-score [8] | composite z-score [9] | composite z-score [10] | composite z-score [11] | composite z-score [12] | composite z-score [13] | composite z-score [14] | z-score [15] | composite z-score (Lefty1) | composite z-score [16] | z-score [17]
1 | COCCOC(=O)N1C(=O)[C@@]2(c3cc(C#CC4=CCCCC4)ccc31)[C@H](C(=O)Nc1nc3ccccc3s1)[C@H]1C(=O)O[C@H](c3ccccc3)[C@H](c3ccccc3)N1[C@@H]2c1ccc(OCCO)cc1 | 0.1 | -0.114 (inactive) | 0.0286 | -0.148 | 0.0924 | 0.417 | 0.338 | 1.16 | 0.984 | 1.03 | 0.424 | 1.07 | 0.147 | 0.192 | 1.18 | 0.898 | -1.99 | 0.726 | 0.253 | -5.3 (inactive)
2 | COc1ccc(CCN2C(=O)[C@@]3(c4ccc([N+](=O)[O-])cc4)CC(=O)N(C4CCCCC4)[C@@H]3c3ccc(CO)cc32)cc1 | -1.26 | 0.469 (inactive) | -0.0598 | -0.101 | 0.257 | 0.622 | 0.347 | 0.38 | 0.693 | 0.587 | 0.521 | -0.82 | 0.151 | -0.382 | 1.42 | 1.4 | -0.552 | 0.563 | -0.569 | 0.3 (inactive)
3 | COC(=O)[C@@]1(Cc2ccc(OC)cc2)[C@H]2c3cc(C(=O)N4CCCC4)n(Cc4ccc(OC)c(OC)c4)c3C[C@H]2CN1C(=O)c1ccccc1 | 1.08 | 0.983 (inactive) | 1.28 | 0.852 | 0.592 | 2.74 | 0.601 | 1.3 | 0.206 | 1.14 | 2.04 | 1.22 | 0.343 | 0.607 | 1.37 | 0.515 | 1.58 | 0.724 | 0.742 | 2.16 (inactive)
4 | CN1C(=O)[C@]2(Cc3ccccc3)N=C(c3ccc(OCCCO)cc3)O[C@@H]2c2ccccc21 | 0.18 | 0.307 (inactive) | 0.0927 | -0.0734 | 0.635 | 2.51 | 0.824 | 1.29 | 0.572 | 0.953 | 0.0581 | 1.2 | 1.07 | 0.775 | 1.3 | 1.8 | -0.00476 | 0.201 | 0.831 | -4.06 (inactive)
5 | CCOC(=O)C[C@H]1[C@H](OC(=O)Cc2ccc3c(c2)OCO3)[C@@H](NC(=O)c2ccc3ccccc3c2)c2cc(OCCCO)ccc2N1C(=O)c1ccccc1 | 0.601 | -0.0185 (inactive) | -0.0077 | -0.14 | 0.32 | 1.04 | 0.186 | 1.09 | 0.308 | 0.541 | 0.638 | 0.878 | 0.675 | 0.823 | 0.375 | 0.111 | 1.84 | 0.593 | 0.271 | -1.05 (inactive)
